What all share (assay): DAPPL (digital affinity profiling via proximity ligation, sequencing); 10 mM Tris-HCl pH 7.5, 50 mM NaCl, 1 mM DTT, 4% glycerol, room temperature, 30 min; GST-TFs on glutathione beads, 16-mer random dsDNA library, 0.1% formaldehyde crosslink after washing; high values mean tight binding
The target of one test is ETV5 (Homo sapiens, UniProt P41161 1-510). Particulars: protein: recombinant; tags: N-terminal GST; dsDNA, one strand shown. The procedure, abridged:
(§1)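 Human transcription factors fused to GST were expressed in yeast, captured on glutathione beads, given DNA barcodes and pooled with a GST-only negative control. Pools were incubated with 200 nmole of a 16-mer random double-stranded DNA library in Tris/NaCl/DTT/glycerol buffer at room temperature for 30 min. They were then washed, crosslinked with 0.1% formaldehyde, proximity-ligated (BsaI/T4 ligase, 1 h, 37 °C), PCR-amplified and sequenced on an Illumina NextSeq500. Binding signal is each 6-mer's read frequency for a factor divided by its frequency for the GST control.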

A further test deals with HSF1 (Homo sapiens, UniProt Q00613 1-529). Conditions: protein: recombinant; tags: N-terminal GST; chain copies: 3; dsDNA, one strand shown. The essentials:
as §1

The target of the next test is T1, SPIC (Homo sapiens, UniProt Q8N5J4 1-248).
T1 sequence: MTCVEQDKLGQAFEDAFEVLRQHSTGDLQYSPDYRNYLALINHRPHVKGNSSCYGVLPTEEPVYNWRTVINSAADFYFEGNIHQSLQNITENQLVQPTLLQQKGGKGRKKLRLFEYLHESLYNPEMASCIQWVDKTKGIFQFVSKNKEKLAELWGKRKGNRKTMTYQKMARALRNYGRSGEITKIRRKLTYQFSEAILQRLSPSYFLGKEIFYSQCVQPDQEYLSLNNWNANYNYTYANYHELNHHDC
Particulars: protein: recombinant; tags: N-terminal GST; dsDNA, one strand shown. The essentials:
as §1

For the next test, the target named is ELF4 (Homo sapiens, UniProt Q99607 1-663). Particulars: protein: recombinant; tags: N-terminal GST; dsDNA, one strand shown. The procedure, abridged:
as §1

A further test concerns the target T2, ELK4 (Homo sapiens, UniProt P28324-2 1-405).
T2 sequence: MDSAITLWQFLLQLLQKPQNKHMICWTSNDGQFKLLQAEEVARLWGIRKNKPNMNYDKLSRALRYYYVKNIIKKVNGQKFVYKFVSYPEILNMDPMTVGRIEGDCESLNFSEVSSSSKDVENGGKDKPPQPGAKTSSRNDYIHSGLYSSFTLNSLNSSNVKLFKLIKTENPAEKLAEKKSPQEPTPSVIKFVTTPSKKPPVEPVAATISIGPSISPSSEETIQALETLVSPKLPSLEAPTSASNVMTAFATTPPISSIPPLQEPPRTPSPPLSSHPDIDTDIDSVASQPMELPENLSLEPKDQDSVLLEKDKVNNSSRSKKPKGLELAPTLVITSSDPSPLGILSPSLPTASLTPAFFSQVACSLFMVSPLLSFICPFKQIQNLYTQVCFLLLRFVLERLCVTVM
Particulars: protein: recombinant; tags: N-terminal GST; dsDNA, one strand shown. The procedure, abridged: as §1

The target in a further test is T3, ETV2 (Homo sapiens, UniProt O00321 1-342).
T3 sequence: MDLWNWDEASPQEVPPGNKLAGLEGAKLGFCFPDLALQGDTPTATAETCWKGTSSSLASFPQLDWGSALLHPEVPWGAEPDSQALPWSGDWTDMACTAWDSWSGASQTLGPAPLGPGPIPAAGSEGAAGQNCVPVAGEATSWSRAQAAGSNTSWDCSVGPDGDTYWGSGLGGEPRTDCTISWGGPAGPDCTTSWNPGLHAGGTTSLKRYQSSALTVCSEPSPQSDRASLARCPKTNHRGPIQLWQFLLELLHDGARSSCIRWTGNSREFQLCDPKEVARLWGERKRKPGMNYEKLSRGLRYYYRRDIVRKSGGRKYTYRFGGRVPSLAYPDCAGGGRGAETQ
Particulars: protein: recombinant; tags: N-terminal GST; dsDNA, one strand shown. The procedure, abridged: as §1

The next test concerns the target T4, ELF3 (Homo sapiens, UniProt P78545 1-371).
T4 sequence: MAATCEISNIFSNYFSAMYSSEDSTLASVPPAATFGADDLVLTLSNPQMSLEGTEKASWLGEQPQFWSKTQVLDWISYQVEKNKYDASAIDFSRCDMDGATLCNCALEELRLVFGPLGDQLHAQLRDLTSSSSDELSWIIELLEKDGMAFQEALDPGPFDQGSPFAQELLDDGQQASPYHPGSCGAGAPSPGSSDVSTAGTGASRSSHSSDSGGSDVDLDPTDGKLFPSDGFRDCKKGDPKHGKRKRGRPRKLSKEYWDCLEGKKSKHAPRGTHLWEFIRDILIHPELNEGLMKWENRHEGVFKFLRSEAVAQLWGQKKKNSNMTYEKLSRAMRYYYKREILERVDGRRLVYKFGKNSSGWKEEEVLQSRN
Particulars: protein: recombinant; tags: N-terminal GST; dsDNA, one strand shown. The procedure, abridged:
as §1

The target in a further test is ETV1 (Homo sapiens, UniProt P50549 1-477). Conditions: protein: recombinant; tags: N-terminal GST; dsDNA, one strand shown. The essentials:
as §1

The next test concerns the target T5, FEV (Homo sapiens, UniProt Q99581 1-238).
T5 sequence: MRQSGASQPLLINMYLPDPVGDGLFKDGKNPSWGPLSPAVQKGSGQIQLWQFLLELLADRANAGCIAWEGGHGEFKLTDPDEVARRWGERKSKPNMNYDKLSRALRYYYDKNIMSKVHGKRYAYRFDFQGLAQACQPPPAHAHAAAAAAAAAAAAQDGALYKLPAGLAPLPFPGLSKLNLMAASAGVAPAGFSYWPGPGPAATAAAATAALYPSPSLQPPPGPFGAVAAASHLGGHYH
Conditions: protein: recombinant; tags: N-terminal GST; dsDNA, one strand shown. The procedure, abridged:
as §1

The target of another test is CRX (Homo sapiens, UniProt O43186 1-299). Particulars: protein: recombinant; tags: N-terminal GST; dsDNA, one strand shown. The procedure, abridged: as §1
Chain of CRX (O43186 whole entry): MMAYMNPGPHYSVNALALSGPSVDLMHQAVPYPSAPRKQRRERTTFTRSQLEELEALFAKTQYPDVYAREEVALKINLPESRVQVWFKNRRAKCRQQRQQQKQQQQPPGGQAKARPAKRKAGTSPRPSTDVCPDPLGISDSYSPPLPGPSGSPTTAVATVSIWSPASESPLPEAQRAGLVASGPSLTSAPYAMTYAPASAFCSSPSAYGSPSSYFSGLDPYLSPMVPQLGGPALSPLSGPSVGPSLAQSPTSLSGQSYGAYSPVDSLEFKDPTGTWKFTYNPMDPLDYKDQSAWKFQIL

Chain of ETV5 (P41161 whole entry, the tested form may be a part): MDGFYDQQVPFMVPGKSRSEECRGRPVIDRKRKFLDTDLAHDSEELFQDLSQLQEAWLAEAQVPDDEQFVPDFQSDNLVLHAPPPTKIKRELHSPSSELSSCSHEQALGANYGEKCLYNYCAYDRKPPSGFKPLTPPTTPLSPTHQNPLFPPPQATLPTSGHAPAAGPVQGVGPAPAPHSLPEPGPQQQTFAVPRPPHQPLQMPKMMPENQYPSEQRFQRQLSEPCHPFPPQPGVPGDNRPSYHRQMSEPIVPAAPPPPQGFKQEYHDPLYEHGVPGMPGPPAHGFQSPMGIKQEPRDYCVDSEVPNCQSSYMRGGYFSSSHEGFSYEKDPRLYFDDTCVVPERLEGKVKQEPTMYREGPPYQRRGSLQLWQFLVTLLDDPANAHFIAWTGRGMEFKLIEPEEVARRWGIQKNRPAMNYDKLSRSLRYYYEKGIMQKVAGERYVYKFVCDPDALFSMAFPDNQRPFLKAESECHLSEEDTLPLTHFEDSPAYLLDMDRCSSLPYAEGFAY
Chain of HSF1 (Q00613 whole entry): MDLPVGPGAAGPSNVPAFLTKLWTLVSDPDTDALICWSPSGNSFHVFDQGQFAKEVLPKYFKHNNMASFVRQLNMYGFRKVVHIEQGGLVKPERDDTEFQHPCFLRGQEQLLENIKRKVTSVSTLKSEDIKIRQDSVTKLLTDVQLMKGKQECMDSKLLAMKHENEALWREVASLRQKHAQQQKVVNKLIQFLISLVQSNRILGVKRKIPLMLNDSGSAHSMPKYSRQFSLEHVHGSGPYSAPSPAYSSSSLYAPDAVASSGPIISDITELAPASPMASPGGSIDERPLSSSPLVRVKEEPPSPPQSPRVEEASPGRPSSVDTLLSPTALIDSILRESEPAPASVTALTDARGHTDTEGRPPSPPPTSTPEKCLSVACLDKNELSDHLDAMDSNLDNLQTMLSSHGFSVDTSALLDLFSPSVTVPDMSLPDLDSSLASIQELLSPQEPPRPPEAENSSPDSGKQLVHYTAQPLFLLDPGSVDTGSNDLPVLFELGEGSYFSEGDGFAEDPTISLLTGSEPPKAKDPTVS
Chain of ETV1 (P50549 whole entry): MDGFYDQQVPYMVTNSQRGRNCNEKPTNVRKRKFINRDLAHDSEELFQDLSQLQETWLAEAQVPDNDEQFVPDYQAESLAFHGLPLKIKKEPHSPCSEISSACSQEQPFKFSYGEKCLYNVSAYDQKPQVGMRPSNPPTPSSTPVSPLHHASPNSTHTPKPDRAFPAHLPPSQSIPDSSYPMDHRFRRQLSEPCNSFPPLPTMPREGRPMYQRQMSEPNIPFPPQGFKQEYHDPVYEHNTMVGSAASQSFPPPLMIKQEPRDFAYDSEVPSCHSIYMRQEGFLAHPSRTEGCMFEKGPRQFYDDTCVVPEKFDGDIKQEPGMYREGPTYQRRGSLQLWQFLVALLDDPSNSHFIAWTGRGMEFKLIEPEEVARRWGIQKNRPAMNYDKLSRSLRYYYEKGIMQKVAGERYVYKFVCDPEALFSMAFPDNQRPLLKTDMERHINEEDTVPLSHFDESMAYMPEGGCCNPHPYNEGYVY
Chain of ELF4 (Q99607 whole entry): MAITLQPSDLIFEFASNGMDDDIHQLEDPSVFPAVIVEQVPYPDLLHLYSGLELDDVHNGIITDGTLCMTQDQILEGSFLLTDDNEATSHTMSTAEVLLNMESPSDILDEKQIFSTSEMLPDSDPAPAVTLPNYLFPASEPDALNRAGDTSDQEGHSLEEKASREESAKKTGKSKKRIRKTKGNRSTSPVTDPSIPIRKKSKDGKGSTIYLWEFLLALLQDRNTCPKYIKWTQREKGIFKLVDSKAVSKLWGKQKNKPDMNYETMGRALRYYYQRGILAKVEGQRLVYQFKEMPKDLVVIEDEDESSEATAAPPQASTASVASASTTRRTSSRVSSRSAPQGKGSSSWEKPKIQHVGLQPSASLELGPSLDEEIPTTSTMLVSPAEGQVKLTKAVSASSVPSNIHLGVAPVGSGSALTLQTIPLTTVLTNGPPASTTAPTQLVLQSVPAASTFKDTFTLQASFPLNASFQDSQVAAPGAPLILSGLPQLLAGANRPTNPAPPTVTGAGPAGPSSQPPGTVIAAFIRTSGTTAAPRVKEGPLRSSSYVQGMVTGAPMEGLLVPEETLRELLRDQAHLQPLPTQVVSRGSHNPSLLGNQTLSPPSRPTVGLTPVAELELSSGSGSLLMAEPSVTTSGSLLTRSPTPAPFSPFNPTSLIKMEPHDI

As for TGCGTT, the binding signal with ETV5 was 1.07 fold enrichment (6-mer frequency, TF over GST control); in the test with HSF1 it was 1 fold enrichment (6-mer frequency, TF over GST control); with SPIC it was 1.13 fold enrichment (6-mer frequency, TF over GST control); with ELF4, 1.05 fold enrichment (6-mer frequency, TF over GST control); with ELK4 it was 1.19 fold enrichment (6-mer frequency, TF over GST control); with ETV2, 1.16 fold enrichment (6-mer frequency, TF over GST control). The binding signal with ELF3 was 1.25 fold enrichment (6-mer frequency, TF over GST control); with ETV1 it was 1.02 fold enrichment (6-mer frequency, TF over GST control).

Consider CCCACT, for which the binding signal with FEV was 1.5 fold enrichment (6-mer frequency, TF over GST control); with ETV5 it was 1.33 fold enrichment (6-mer frequency, TF over GST control); in the test with HSF1, 1.07 fold enrichment (6-mer frequency, TF over GST control); with SPIC, 1.27 fold enrichment (6-mer frequency, TF over GST control); with ELF4 it was 1.43 fold enrichment (6-mer frequency, TF over GST control); with ELK4, 1.24 fold enrichment (6-mer frequency, TF over GST control). Besides, the binding signal was 1.37 fold enrichment (6-mer frequency, TF over GST control) with ETV2; 1.18 fold enrichment (6-mer frequency, TF over GST control) in the test with ELF3; 1.14 fold enrichment (6-mer frequency, TF over GST control) with CRX; 1.34 fold enrichment (6-mer frequency, TF over GST control) with ETV1.

Turning to CCGTAA, the binding signal was 1.07 fold enrichment (6-mer frequency, TF over GST control) in the test with FEV; 1.06 fold enrichment (6-mer frequency, TF over GST control) with ETV5; 1.09 fold enrichment (6-mer frequency, TF over GST control) with HSF1; 1.03 fold enrichment (6-mer frequency, TF over GST control) in the test with SPIC; 1.14 fold enrichment (6-mer frequency, TF over GST control) in the test with ELF4; 1.15 fold enrichment (6-mer frequency, TF over GST control) with ELK4. Also, the binding signal in the test with ETV2 is 1.2 fold enrichment (6-mer frequency, TF over GST control); in the test with ELF3, 1.1 fold enrichment (6-mer frequency, TF over GST control); in the test with CRX, 1.27 fold enrichment (6-mer frequency, TF over GST control); with ETV1, 1.05 fold enrichment (6-mer frequency, TF over GST control).

In the case of ACGGCT, the binding signal in the test with FEV was 1.2 fold enrichment (6-mer frequency, TF over GST control); with ETV5 it was 1.13 fold enrichment (6-mer frequency, TF over GST control); with HSF1, 1.13 fold enrichment (6-mer frequency, TF over GST control); in the test with SPIC, 1.1 fold enrichment (6-mer frequency, TF over GST control); in the test with ELF4, 1.1 fold enrichment (6-mer frequency, TF over GST control); with ELK4 it was 1.14 fold enrichment (6-mer frequency, TF over GST control). Moreover, the binding signal in the test with ETV2 was 1.07 fold enrichment (6-mer frequency, TF over GST control); with ELF3 it was 1.13 fold enrichment (6-mer frequency, TF over GST control); with CRX, 1.36 fold enrichment (6-mer frequency, TF over GST control); with ETV1, 1.05 fold enrichment (6-mer frequency, TF over GST control).

Consider AATGGG, for which the binding signal in the test with FEV is 1.25 fold enrichment (6-mer frequency, TF over GST control); in the test with ETV5, 1.28 fold enrichment (6-mer frequency, TF over GST control); with HSF1, 1.02 fold enrichment (6-mer frequency, TF over GST control); with SPIC, 1.26 fold enrichment (6-mer frequency, TF over GST control); with ELF4, 1.16 fold enrichment (6-mer frequency, TF over GST control); with ELK4, 1.27 fold enrichment (6-mer frequency, TF over GST control). In addition, the binding signal with ETV2 is 1.22 fold enrichment (6-mer frequency, TF over GST control); with ELF3 it was 1.13 fold enrichment (6-mer frequency, TF over GST control); with ETV1, 1.21 fold enrichment (6-mer frequency, TF over GST control).

Take TTGATC: the binding signal with FEV was 1.17 fold enrichment (6-mer frequency, TF over GST control); with ETV5, 1.26 fold enrichment (6-mer frequency, TF over GST control); with HSF1 it was 1.48 fold enrichment (6-mer frequency, TF over GST control); in the test with SPIC it was 1.25 fold enrichment (6-mer frequency, TF over GST control); in the test with ELF4, 1.14 fold enrichment (6-mer frequency, TF over GST control); in the test with ELK4, 1.14 fold enrichment (6-mer frequency, TF over GST control). The binding signal with ETV2 is 1.09 fold enrichment (6-mer frequency, TF over GST control); with ELF3 it was 1.01 fold enrichment (6-mer frequency, TF over GST control); in the test with CRX it was 1.71 fold enrichment (6-mer frequency, TF over GST control); with ETV1 it was 1.15 fold enrichment (6-mer frequency, TF over GST control).

Turning to GAAACA, the binding signal with FEV is 1.33 fold enrichment (6-mer frequency, TF over GST control); with ETV5 it was 1.46 fold enrichment (6-mer frequency, TF over GST control); with HSF1 it was 1.22 fold enrichment (6-mer frequency, TF over GST control); with SPIC it was 1.38 fold enrichment (6-mer frequency, TF over GST control); with ELF4 it was 1.3 fold enrichment (6-mer frequency, TF over GST control); with ELK4 it was 1.22 fold enrichment (6-mer frequency, TF over GST control). Also, the binding signal with ETV2 was 1.44 fold enrichment (6-mer frequency, TF over GST control); in the test with ELF3, 1.52 fold enrichment (6-mer frequency, TF over GST control); with ETV1, 1.26 fold enrichment (6-mer frequency, TF over GST control).

CTTACC: the binding signal with FEV is 1.25 fold enrichment (6-mer frequency, TF over GST control); with ETV5, 1.21 fold enrichment (6-mer frequency, TF over GST control); with HSF1, 1.26 fold enrichment (6-mer frequency, TF over GST control); with SPIC, 1.34 fold enrichment (6-mer frequency, TF over GST control); in the test with ELF4, 1.25 fold enrichment (6-mer frequency, TF over GST control); in the test with ELK4 it was 1.27 fold enrichment (6-mer frequency, TF over GST control). The binding signal was 1.27 fold enrichment (6-mer frequency, TF over GST control) with ETV2; 1.27 fold enrichment (6-mer frequency, TF over GST control) with ELF3; 1.58 fold enrichment (6-mer frequency, TF over GST control) in the test with CRX; 1.28 fold enrichment (6-mer frequency, TF over GST control) with ETV1.

The values are drawn from article PMC7862700, “An all-to-all approach to the identification of sequence-specific readers for epigenetic DNA modifications on cytosine”.
